Test results published in PubChem BioAssay (NCATS).
Inconclusive results are not listed. Values without a mark were called inactive. The source made the active and inactive calls. Calls follow the shape of the dose curve; as a rule, active = well fitted inhibition curve with a large enough effect; inconclusive = small, poorly fitted or top-dose-only effect; inactive = flat fitted curve, though single readings scatter.

biological target: Luciferin 4-monooxygenase (Photinus pyralis) (UniProt P08659); assay: Biochemical firefly luciferase enzyme assay for NPC (AID 624030); also: nearly all actives have a fitted effect of over 70% in size;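 as to activity change, negative = inhibition: 0% = DMSO and -100% = full luciferase inhibition by PTC124 control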; conditions: purified P. pyralis luciferase, luminescence, 5 min; series mostly up to 58.6 µM; activity change, negative = inhibition: at the top concentration
Sequence (P08659 whole entry, looked up): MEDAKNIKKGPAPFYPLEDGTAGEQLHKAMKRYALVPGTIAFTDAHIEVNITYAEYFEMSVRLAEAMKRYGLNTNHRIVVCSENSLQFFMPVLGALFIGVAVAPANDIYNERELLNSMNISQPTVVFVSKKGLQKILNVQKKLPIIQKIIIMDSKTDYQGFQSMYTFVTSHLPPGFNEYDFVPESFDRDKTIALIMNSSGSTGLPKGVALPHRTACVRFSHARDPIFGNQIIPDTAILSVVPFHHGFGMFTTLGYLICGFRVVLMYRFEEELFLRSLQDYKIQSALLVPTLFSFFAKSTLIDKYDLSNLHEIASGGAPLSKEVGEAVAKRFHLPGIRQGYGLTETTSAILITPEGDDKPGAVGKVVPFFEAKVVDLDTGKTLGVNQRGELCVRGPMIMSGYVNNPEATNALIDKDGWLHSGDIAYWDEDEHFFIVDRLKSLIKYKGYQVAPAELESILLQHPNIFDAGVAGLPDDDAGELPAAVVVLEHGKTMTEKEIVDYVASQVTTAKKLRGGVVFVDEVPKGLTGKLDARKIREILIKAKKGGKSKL
Description: Charcot-Marie-Tooth-Association [CMTA] National Center for Advancing Translational Sciences [NCATS] Charcot-Marie-Tooth (CMT) disease was first characterized by Jean-Martin Charcot and Pierre Marie in France and, independently, by Howard Henry Tooth in England in 1886. CMT is one of the most common inherited neurological diseases, affecting approximately 1 in 2,500 Americans. […] The most prevalent type of CMT is known as CMT1A and caused by a duplication of the PMP22 gene which leads to over-expression of this protein. PMP22 is a glycosylated intrinsic membrane protein accounting for 2-5% of the myelin protein content, and its over-expression results in demyelination and subsequently axonal loss. A pair of cellular transcription-based assays was developed in the S16 rat Schwann cell lines (Hai, M., et al., 2002) stably transfected with orthogonal reporters - firefly luciferase (Fluc) and beta-lactamase (beta-Lac) - whose expression is driven by an intronic regulatory element of the PMP22 gene (Jones, E.A., et al., 2011) to recapitulate endogenous expression of PMP22. A comprehensive library of approved drugs, the NCGC Pharmaceutical Collection (Huang, R., et al., 2011), was screened in the cross-validating platform of the orthogonal reporter assays to identify drug modulators inhibitory towards PMP22 expression. A set of counter-screens was devised to address non-specific activity of the library. An ATP-dependent CellTiter-Glo assay (developed by Promega Corp) was utilized to control cell viability. In addition, biochemical Fluc enzyme assay was performed to assess direct inhibition of the Fluc enzymatic activity. References Hai, M., Muja, N., DeVries, G.H., Quarles, R.H. and Patel, P.I. Comparative analysis of Schwann cell lines as model systems for myelin gene transcription studies. J Neurosci Res, 2002. 69(4): pp 497-508 Huang, R., Southall, N., Wang, Y., Yasgar A., Shinn P., Jadhav, A. , Nguyen, D.-T. and Austin, C.P., The NCGC pharmaceutical collection: a comprehensive resource of clinically approved drugs enabling repurposing and chemical genomics. Sci Transl Med, 2011. 3(80): p. 80ps16.
Compounds were transferred to the plates in 23nl, and one microliter/well luciferase enzyme-buffer solution (10 nM P. pyralis luciferase and 50 mM Tris Acetate final concentrations) was dispensed yielding a final reaction volume of […]. Luciferase luminescence was measured by a ViewLux plate reader within 5 minutes of enzyme-buffer addition. The % activity was determined by normalizing to the average readings of PTC124 (a positive control) relative to DMSO (0% Activity). The concentration-effect curves were then classified based on curve quality (r2), response magnitude and degree of measured activity.
Potency is read from the fitted curve at half-maximal effect.

Compound | activity change, negative = inhibition | Potency
N[C@@H](CSCCCO)C(=O)O | 1.64% | –
COc1cc(C)c(Cc2cnc(N)nc2N)cc1OC | 4.54% | –
CC(C)(C)C(=O)C(Oc1ccc(Cl)cc1)n1ccnc1 (stereo not given) | -1.83% | –
Nc1nc2c(ncn2CCC(CO)CO)c(=O)[nH]1 | -1.43% | –
NC1CCN(c2cccc(Cl)n2)CC1 | 7.94% | –
CC(C)(C)NCC(O)COc1ccc(NC(=O)NC2CCCCC2)cc1 (stereo not given) | -13.8% | –
Nc1ccc(S(=O)(=O)Nc2nccs2)cc1 | -1.52% | –
O=C(O)c1ccccc1-c1ccc(C(F)(F)F)cc1 | -2.94% | –
OCCN1CCN(CCCN2c3ccccc3Sc3ccc(Cl)cc32)CC1 | 9.9% [at 24.9 µM] | –
CCOC(=O)c1ccc(O)cc1 | -0.855% | –
NC(=O)N/N=C/c1ccc([N+](=O)[O-])o1 | – | inactive
Cn1cc[nH]c1=S | 35.9% [at 24.9 µM] | –
O=C1NC(=O)[C@@]2(CCOc3ccc(F)cc32)N1 | 1.15% | –
[O-][n+]1cccc(CO)c1 | -1.99% | –
O=c1[nH]c(=O)c2[nH]c(=O)[nH]c2[nH]1 | – | inactive
C[C@]12C[C@H](O)[C@H]3[C@@H](CCC4=CC(=O)CC[C@@]43C)[C@@H]1CC[C@@H]2C(=O)CO | 2.09% | –
Nc1ccc(S(=O)(=O)NC(=O)c2ccccc2)cc1 | -0.56% [at 24.9 µM] | –
CNCCCC1c2ccccc2C=Cc2ccccc21 | 10.5% [at 24.9 µM] | –
CC(CN1c2ccccc2Sc2ccccc21)N(C)C (stereo not given) | 7.15% | –
CCN(CC)CCNC(=O)c1cc(Cl)c(N)cc1OC | 1.26% | –

Compound | activity change, negative = inhibition | Potency
COc1ccccc1O | – | inactive
CCOC(CN1CCN(CC(C)C(=O)c2ccccc2)CC1)c1ccccc1 (stereo not given) | 6.54% | –
O=C(CCCN1CCN(c2ccccn2)CC1)c1ccc(F)cc1 | -0.639% | –
O=C(O)CN1C(=O)c2cccc3cccc(c23)C1=O | -5.28% | –
Nc1ccc(S(=O)(=O)Nc2ccc(Cl)nn2)cc1 | – | inactive
COc1ccc2c(c1)C(=O)N(CCc1ccc(S(=O)(=O)NC(=O)NC3CCCCC3)cc1)C(=O)C2(C)C | -4.24% [at 24.9 µM] | –
CCN(CC)CCNC(=O)c1c(C)[nH]c(/C=C2\C(=O)Nc3ccc(F)cc32)c1C | 5.26% | –
CC1=C(CC(=O)O)c2cc(F)ccc2/C1=C\c1ccc(S(C)=O)cc1 (stereo not given) | -11% | –
CCCn1cnc2c1c(=O)n(CCCCC(C)=O)c(=O)n2C | 2.24% | –
Cc1c(O)cccc1C(=O)N[C@@H](CSc1ccccc1)[C@H](O)CN1C[C@H]2CCCC[C@H]2C[C@H]1C(=O)NC(C)(C)C | -0.305% | –
O=C(O)c1ccccn1 | 0.0354% | –
OCC(O)CN1CCN(c2ccccc2)CC1 (stereo not given) | 0.647% | –
CCn1cc(C(=O)O)c(=O)c2cnc(N3CCNCC3)nc21 | 2.32% [at 24.9 µM] | –
CC1=C(/C=C/C(C)=C/C=C/C(C)=C/C(=O)O)C(C)(C)CCC1 | – | 32.2 µM (active)
CCN(CC)CCNC(C(=O)OCCC(C)C)c1ccccc1 (stereo not given) | 0.887% | –
Cc1ccc(C(C)C)cc2c(C)ccc1-2 | -0.781% | –
COc1ccc(Cl)cc1C(=O)NCCc1ccc(S(=O)(=O)NC(=O)NC2CCCCC2)cc1 | -1.9% | –
CC[C@@]1(c2ccccc2)NC(=O)N(C)C1=O | 2.26% | –
O=c1cc[nH]c(=S)[nH]1 | -1.69% | –
Nc1ncnc2c1ncn2[C@@H]1O[C@H](CO)[C@@H](O)[C@H]1O | 1.74% | –
